High-throughput results from PubChem BioAssay.
Hits are enriched below; roughly 6.9% of the tested compounds scored in any of these assays.
HCV NS3h FP: blocks HCV NS3 helicase binding to DNA. NS3h Cy5-dT15 DNA binding, fluorescence polarization. inhibition, % at 100 µM. 1.6% of 16,000 active;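 active = inhibition above the average over every tested compound plus 3 SD, cut at about 40% in these data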
Cy5 interf NS3h: enhances or quenches Cy5 fluorescence in NS3h assay; Cy5-dT15 DNA with NS3h, fluorescence interference; actives lie on both sides; signal over control mean, under 1 quenches; fluorescence interference ratio at 100 µM; AID 720488; 6% of 16,000 active;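 active = compound fluorescence over control fluorescence at most 0.8, a quencher, or at least a set upper limit, an enhancer; inactive = ratio between 0.8 and the set upper limit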
NS3h confirm: confirmation of hepatitis C virus NS3 helicase inhibitors; NS3h binding to Cy5-dT15 DNA, fluorescence polarization; shares compounds with HCV NS3h FP; inhibition, % at 100 µM; AID 720485; 20% of 240 active;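 active = percent inhibition of 50% or more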
SSB-DNA FP CB: E. coli SSB-DNA binding inhibition, NS3h counter-screen | 40% of 240 active | E. coli SSB binding Cy5-dT15, fluorescence polarization | shares compounds with HCV NS3h FP | inhibition, % at 100 µM;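 active = inhibition of at least 50%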;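 note: displacers lower Cy5 polarization so higher inhibition means more SSB displaced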
Target sequence (P0AGE0 whole entry, looked up): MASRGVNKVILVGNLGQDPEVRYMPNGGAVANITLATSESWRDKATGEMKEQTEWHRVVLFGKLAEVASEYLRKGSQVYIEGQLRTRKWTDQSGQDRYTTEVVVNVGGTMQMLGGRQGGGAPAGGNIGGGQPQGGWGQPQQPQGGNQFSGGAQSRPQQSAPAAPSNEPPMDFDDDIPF
Cy5 SSB interf: counter-screen for HCV NS3 helicase inhibitors: fluorescence interference | shares compounds with HCV NS3h FP | Cy5-dT15/E. coli SSB fluorescence interference; actives lie on both sides | fluorescence interference ratio at 100 µM | 8% of 240 active;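 active = fluorescence interference ratio at or above 1.2, signal boosting, or at or below 0.8, signal quenching; inactive = ratio between 0.8 and 1.2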;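 note: ratio of compound well signal to mean negative control signal so 1 means no effect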
Cy5 fluor confirm: Cy5 fluorescence interference, confirmation counter-screen; AID 720489; fluorescence interference ratio at 100 µM, hits read low; Cy5-dT15 DNA/NS3h fluorescence interference counterscreen; 44% of 240 active; shares compounds with HCV NS3h FP;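 active = fluorescence interference ratio at or below 0.8 quencher or at or above a set limitenhancer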;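 note: ratio of compound fluorescence to mean of negative controls so 1 means no interference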
Starred values were filed as active, the others as inactive.

SMILES	HCV NS3h FP	Cy5 interf NS3h	others
Cc1cccc(N2C(=O)/C(=C/c3ccc(OCc4cccc(C(=O)O)c4)cc3)C(=O)NC2=S)c1	-6.0	1.03
O=C1NC(=S)NC(=O)C1=Cc1ccc(OCc2cccc3ccccc23)cc1	52.6*	0.899	NS3h confirm=28.8;SSB-DNA FP CB=66.0*;Cy5 SSB interf=0.854;Cy5 fluor confirm=0.868
COc1ccc(CN2CCNCC2)c(OC)c1	-11.3	1.01
Cc1cc(OCC(=O)c2ccccc2)c2c3c(c(=O)oc2c1)CCC3	6.8	1.1
Cc1cc(C)cc(-n2c(C)cc(C=C3C(=O)NC(=O)NC3=O)c2C)c1	0.4	1.01
CC(C)Oc1ccccc1C=C1C(=O)NC(=O)NC1=O	42.4*	1.04	NS3h confirm=18.2;SSB-DNA FP CB=17.5;Cy5 SSB interf=0.981;Cy5 fluor confirm=0.921
Cc1cc(/C=C2\C(=O)NC(=O)N(c3cccc(Br)c3)C2=O)c(C)n1C	5.3	1.18
COC(=O)N1[C@H](c2ccccc2)[C@@H]1c1ccccc1	13.3	0.677*
CCCCCC1(C)NCCN2C(=O)CSC21 (stereo not given)	3.1	1.05
CCNc1cc2oc(=O)cc(C(F)(F)F)c2cc1C	36.4	0.955
CCC1(c2ccccc2)C(=O)NC(=O)N(C(=O)c2ccccc2Br)C1=O (stereo not given)	1.3	1.03
Oc1ccc(Br)cc1CN1CCN(Cc2ccc(F)cc2)CC1	-7.2	1.02
O=C1NC(=S)N(c2ccccc2)C(=O)/C1=C/c1ccco1	93.6*	0.891	NS3h confirm=62.6*;SSB-DNA FP CB=100.0*;Cy5 SSB interf=0.934;Cy5 fluor confirm=0.712*
O=C(Nc1ccc(Br)cc1C(=O)c1ccccc1)c1ccc([N+](=O)[O-])cc1	-8.4	1.07
O=C1NC(=O)C(=Cc2ccccc2OCCOc2ccc([N+](=O)[O-])cc2)C(=O)N1	22.4	0.821
O=C1NC(=O)N(c2ccc3c(c2)OCO3)C(=O)/C1=C/c1ccc(OCc2cccc(C(=O)O)c2)cc1	47.7*	1.05	NS3h confirm=20.3;SSB-DNA FP CB=57.5*;Cy5 SSB interf=0.945;Cy5 fluor confirm=0.751*
CCc1ccc(N2C(=O)NC(=O)/C(=C/C=C/c3ccco3)C2=O)cc1	41.8*	0.839
CCC1(c2ccccc2)C(=O)NC(=O)N(C(=O)c2cccc(F)c2)C1=O (stereo not given)	4.3	1.05
CN1CCN(c2ccc([N+](=O)[O-])c(NC3CC3)c2)CC1	4.3	0.871
O=C1/C(=C/c2ccccc2O)N2CCC1CC2	-5.2	1.09
COc1ccc(-c2ccc(C=C3C(=O)NC(=O)NC3=O)o2)c([N+](=O)[O-])c1	38.1	0.437*
COc1ccc(C=C2C(=O)NC(=O)NC2=O)c(OC)c1	61.3*	0.849	NS3h confirm=45.7;SSB-DNA FP CB=17.5;Cy5 SSB interf=0.985;Cy5 fluor confirm=0.992
O=[N+]([O-])c1ccc(N2CCNCC2)cc1NCCOc1ccccc1	0.6	0.702*
O=Cc1cn(Cc2ccc(Cl)c(Cl)c2)c2ccccc12	-5.0	0.944
O=C1c2ccccc2-c2onc3c(Br)cc(N4CC4)c1c23	7.9	0.783*
SMILES	HCV NS3h FP	Cy5 interf NS3h	others
Cc1ccc(S(=O)(=O)n2cc(C=C3C(=O)NC(=O)NC3=O)c3ccccc32)cc1	16.1	0.696*
O=[N+]([O-])c1ccc(N2CCOCC2)c(F)c1Br	-2.4	0.943
CCn1cc(C=C2C(=O)NC(=O)NC2=O)c2ccccc21	6.9	0.728*
COc1ccc(C2c3c(c4ccccc4oc3=O)Oc3c2c(=O)oc2ccccc32)cc1Cn1nc(C)c([N+](=O)[O-])c1C	2.2	0.997
O=C1NC(=O)N(c2ccc(Br)cc2)C(=O)/C1=C/C=C/c1ccccc1	11.9	1.09
O=C(Nc1nc2ccccc2s1)C(Cl)(Cl)Cl	4.3	0.943
O=C1NC(=S)N(c2ccc(Br)cc2)C(=O)/C1=C/c1ccc(-c2ccccc2C(=O)O)o1	32.8	1.05
O=c1oc2ccccc2c2c1C(c1ccccc1)c1c(c3ccccc3oc1=O)O2	-4.3	1.03
O=C(CN1CCCC1=O)NCc1ccccc1	15.6	1.01
CC1(C)CN1S(=O)(=O)c1ccc(Cl)cc1 (stereo not given)	-19.8	1.07
Cc1ccc(C=C2C(=O)NC(=S)N(c3ccccc3F)C2=O)s1	42.4*	1.05
O=C1NC(=S)NC(=O)C1=Cc1ccc(OCc2ccccc2)c(OCc2ccccc2)c1	-1.8	0.841
Cc1cccc(N2C(=O)NC(=O)/C(=C/c3ccc(-c4ccc(C(=O)O)c(Cl)c4)o3)C2=O)c1	28.1	1.04
Cc1nc2ccc(I)cc2c(=O)n1-c1ccc([N+](=O)[O-])cc1Cl	1.7	0.807
COc1ccccc1OCC(=O)N1CCN(C)CC1	0.9	1.04
Cc1cc(C=C2C(=O)NC(=S)NC2=O)c(C)n1-c1ccccc1	-0.7	1.01
O=C1NC(=S)N(c2ccccc2F)C(=O)C1=Cc1ccco1	106.1*	0.649*	NS3h confirm=113.4*;SSB-DNA FP CB=123.1*;Cy5 SSB interf=0.766*;Cy5 fluor confirm=0.832
O=C1NC(=S)NC(=O)C1=Cc1ccc(OCc2cccc(C(=O)O)c2)cc1	58.4*	1.06	NS3h confirm=38.3;SSB-DNA FP CB=89.1*;Cy5 SSB interf=0.902;Cy5 fluor confirm=0.899
CSc1ccc(CN2CCN(Cc3cc(Br)ccc3O)CC2)cc1	-3.4	0.926
O=Cc1cn(Cc2ccccc2F)c2ccccc12	17.4	1.04
Cc1cc(-c2ccc(C=C3C(=O)NC(=O)NC3=O)o2)ccc1[N+](=O)[O-]	10.9	0.76*
Cc1c(C=O)c2ccccc2n1Cc1ccc(Cl)cc1	5.3	1.01
COc1ccc(C=C2C(=O)NC(=O)NC2=O)cc1OCc1ccc(Cl)cc1Cl	-19.1	0.611*
COc1ccc(O)c(CN2CCN(Cc3ccc(F)cc3)CC2)c1	63.6*	1.2*	NS3h confirm=3.4;SSB-DNA FP CB=11.4;Cy5 SSB interf=0.937;Cy5 fluor confirm=0.97
O=C1CC(=O)N(c2ccc(F)cc2)C(=S)N1	-3.4	1.03
SMILES	HCV NS3h FP	Cy5 interf NS3h	others
COC(=O)c1cccc(-c2ccc(C=C3C(=O)NC(=S)NC3=O)o2)c1	20.7	0.753*
Cc1[nH]c2cc(S(=O)(=O)O)c(Oc3ccccc3)cc2c1CCN	46.0*	1	NS3h confirm=26.7;SSB-DNA FP CB=97.6*;Cy5 SSB interf=0.903;Cy5 fluor confirm=0.96
COc1ccc(C(=O)NC(Cc2cnc[nH]2)C(=O)O)cc1 (stereo not given)	0.0	1.08
Cc1ccc(C=C2C(=O)NC(=O)NC2=O)cc1[N+](=O)[O-]	33.8	0.935
Nc1ccc(Oc2ccc(N)c(N)c2)cc1N	0.0	0*
Oc1ccc(Br)cc1CN1CCN(Cc2cccc(F)c2)CC1	0.3	0.982
Cc1ccc(C(=O)Nc2ccc(N/C(N)=N\[N+](=O)[O-])cc2)cc1	-1.8	1.05
CC(=O)NC1(c2ccccc2)CC(C)N(C)CC1C (stereo not given)	-0.3	1.07
COc1ccc(O)c(CN2CCN(Cc3ccc(Br)cc3)CC2)c1	4.2	1.01
O=C1NC(=O)N(c2ccc(Cl)cc2)C(=O)/C1=C/c1ccccc1	-27.9	0.97
O=S(=O)(c1cc(Cl)c(O)c(Cl)c1)c1cc(Cl)c(O)c(Cl)c1	1.7	1
COc1ccccc1CN1CCN(Cc2cc(Br)ccc2O)CC1	-2.6	1.03
COc1ccc(CN2CCNCC2)cc1OC	-6.9	0.994
